PubChem BioAssay
For some of these results: Potency and affinity values are given separately. Calls of active or inactive are those of the source.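 Rule for the calls, unless noted: active = earlier screen potentiator hit that boosts the TRPC4 ion channel at some dose, with a dose response; inactive = no potentiation, no dose response, or not a prior hit.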

Experiments:
[1] = tested on: TRPC4 beta (transient receptor potential cation channel C4), mouse; assay: TRPC4 cation channel opening, retest – cell-based, Fluo4 calcium, HEK293 TRPC4beta/mu-opioid, duplicates, 10 µM, confirmation (AID 2426;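 active = fluorescence ratio normalized to control raised more than 50% in primary screen plus both repeat runs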;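 for activation: percent rise of integrated ratio over buffer wells lacking compound which define 0%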); details: Fluo4 calcium fluorescence, at 10 µM; active compounds read high
[2] = tested on: transient receptor potential cation channel C4 beta (TRPC4), mouse; assay: TRPC4 cation channel opening, second retest – cell-based, second round, Fluo4, HEK293 TRPC4beta/mu-opioid, 1 µM, confirmation (AID 2461;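 active = primary screen active and over 50% activation in each of two duplicate runs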;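 for activation: 0% = wells without test compound as baseline of integrated fluorescence ratio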); details: Fluo4 calcium fluorescence, at 1 µM; active compounds read high
[3] = tested on: TRPC4 (transient receptor potential cation channel C4 beta), mouse; assay: potentiation of DAMGO EC20 TRPC4 response – cell-based, second round, Fluo-4, HEK293 TRPC4beta/mu-opioid, 1 µM, confirmation (AID 2554;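 active = primary screen hit whose fluorescence ratio, in both repeats, exceeds the weak agonist control mean by 3 SD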); details: DAMGO EC20, Fluo-4 calcium flux, at 1 µM; active compounds read high
[4] = tested on: TRPC4 beta (transient receptor potential cation channel C4), mouse; assay: potentiation of DAMGO EC20 TRPC4 response – cell-based, Fluo-4, HEK293 TRPC4beta/mu-opioid, confirmation (AID 2555;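 active = primary screen hit whose calcium fluorescence ratio, in both repeats, exceeds the weak agonist control mean by 3 SD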); details: DAMGO EC20, Fluo-4 calcium flux, at 10 µM; active compounds read high
[5] = molecular target: Short transient receptor potential channel 4 (Mus musculus) (UniProt Q9QUQ5); assay: blockers of DAMGO-evoked TRPC4 calcium flux – cell-based, Fluo4, HEK293 TRPC4beta/mu-opioid, confirmation (AID 2636;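 active = calcium signal cut by more than 3 SD below the full-agonist control yet still positive, in both repeats and the earlier primary screen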); details: at 10 µM; active compounds read high
Short transient receptor potential channel 4 (Mus musculus), sequence (Q9QUQ5 whole entry, looked up): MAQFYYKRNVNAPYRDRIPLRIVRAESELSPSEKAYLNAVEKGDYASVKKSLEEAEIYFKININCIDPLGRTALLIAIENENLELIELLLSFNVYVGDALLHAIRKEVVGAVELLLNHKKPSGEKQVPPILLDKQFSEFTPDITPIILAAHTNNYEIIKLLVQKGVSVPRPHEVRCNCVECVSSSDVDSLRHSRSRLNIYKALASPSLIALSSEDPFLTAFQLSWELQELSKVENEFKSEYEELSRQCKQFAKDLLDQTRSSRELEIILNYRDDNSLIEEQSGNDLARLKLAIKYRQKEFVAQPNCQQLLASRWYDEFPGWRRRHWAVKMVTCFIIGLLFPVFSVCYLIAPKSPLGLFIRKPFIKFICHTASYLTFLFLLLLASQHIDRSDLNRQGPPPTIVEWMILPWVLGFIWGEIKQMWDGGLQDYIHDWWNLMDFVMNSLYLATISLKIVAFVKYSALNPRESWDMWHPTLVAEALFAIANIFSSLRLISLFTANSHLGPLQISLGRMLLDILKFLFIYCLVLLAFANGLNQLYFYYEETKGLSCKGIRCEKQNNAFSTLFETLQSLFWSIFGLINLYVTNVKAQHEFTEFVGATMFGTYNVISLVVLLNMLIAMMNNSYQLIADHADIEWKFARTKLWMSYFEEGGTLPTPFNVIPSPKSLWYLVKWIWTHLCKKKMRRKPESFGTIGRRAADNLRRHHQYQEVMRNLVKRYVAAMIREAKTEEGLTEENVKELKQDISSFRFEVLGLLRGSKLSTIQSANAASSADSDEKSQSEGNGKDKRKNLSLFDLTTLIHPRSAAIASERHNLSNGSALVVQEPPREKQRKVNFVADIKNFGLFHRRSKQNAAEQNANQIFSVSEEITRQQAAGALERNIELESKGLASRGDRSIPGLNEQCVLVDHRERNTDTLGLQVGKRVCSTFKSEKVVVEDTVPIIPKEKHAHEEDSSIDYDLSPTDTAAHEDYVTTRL

[6] = molecular target: Short transient receptor potential channel 4 (Mus musculus) (UniProt Q9QUQ5); assay: blockers of DAMGO-evoked TRPC4 calcium flux – cell-based, second round, Fluo4, HEK293 TRPC4beta/mu-opioid, 1 µM, confirmation (AID 2637;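 active = calcium signal ratio cut to more than 3 SD under the fully stimulated control mean yet still positive, in both repeats and the primary screen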); details: at 1 µM; active compounds read high
[7] = molecular target: Short transient receptor potential channel 4 (Mus musculus) (UniProt Q9QUQ5); assay: potentiation of DAMGO-evoked TRPC4 calcium signal – cell-based, HEK293 TRPC4/mu-opioid, Fluo-4 calcium, EC20 DAMGO, dose response (AID 434941);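 note: calcium entry triggered by an EC20 dose of DAMGO at the co-expressed mu-opioid receptor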
[8] = molecular target: Short transient receptor potential channel 4 (Mus musculus) (UniProt Q9QUQ5); assay: block of DAMGO-driven TRPC4 calcium entry – cell-based, HEK293 TRPC4/mu-opioid, Fluo-4 calcium, dose response (AID 434942;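 active = primary screen inhibitor hit that blocks the TRPC4 channel at some tested dose, yielding a dose curve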)
[9] = molecular target: Short transient receptor potential channel 6 (Mus musculus) (UniProt Q61143); assay: TRPC6 blockade by TRPC4 inhibitor hits – cell-based, HEK293, membrane potential dye, duplicate, selectivity assay for TRPC4 inhibitor project, confirmation (AID 434948;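 active = active in primary screen and both duplicates, each dropping signal beyond three positive-control SD with fluorescence still positive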); details: HEK293 TRPC6, membrane potential dye fluorescence, at 10 µM, stimulated with maximal-effect acetylcholine; active compounds read high
Short transient receptor potential channel 6 (Mus musculus), sequence (Q61143 whole entry, looked up): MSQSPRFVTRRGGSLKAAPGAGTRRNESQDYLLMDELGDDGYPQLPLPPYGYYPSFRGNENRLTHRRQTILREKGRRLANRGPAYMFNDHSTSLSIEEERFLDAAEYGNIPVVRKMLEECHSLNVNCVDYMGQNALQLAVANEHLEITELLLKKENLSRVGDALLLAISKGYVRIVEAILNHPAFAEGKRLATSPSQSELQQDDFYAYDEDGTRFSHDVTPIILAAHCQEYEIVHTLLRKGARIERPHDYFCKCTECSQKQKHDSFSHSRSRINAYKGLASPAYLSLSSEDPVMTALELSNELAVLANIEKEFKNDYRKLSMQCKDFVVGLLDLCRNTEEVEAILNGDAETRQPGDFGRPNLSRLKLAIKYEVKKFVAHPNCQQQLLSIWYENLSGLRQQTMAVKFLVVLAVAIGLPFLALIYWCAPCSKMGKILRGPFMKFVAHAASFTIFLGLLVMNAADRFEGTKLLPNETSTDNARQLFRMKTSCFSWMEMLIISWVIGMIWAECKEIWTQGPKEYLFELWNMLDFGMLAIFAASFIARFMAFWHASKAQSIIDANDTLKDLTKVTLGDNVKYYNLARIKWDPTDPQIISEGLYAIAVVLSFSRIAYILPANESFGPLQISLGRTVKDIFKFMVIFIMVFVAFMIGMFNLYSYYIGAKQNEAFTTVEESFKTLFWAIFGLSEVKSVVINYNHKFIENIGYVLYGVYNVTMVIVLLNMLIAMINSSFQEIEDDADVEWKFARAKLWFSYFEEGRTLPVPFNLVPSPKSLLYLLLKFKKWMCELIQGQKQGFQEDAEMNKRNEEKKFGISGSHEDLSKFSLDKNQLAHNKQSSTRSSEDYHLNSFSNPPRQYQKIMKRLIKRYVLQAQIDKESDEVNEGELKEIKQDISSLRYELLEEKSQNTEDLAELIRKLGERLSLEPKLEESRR

[10] = molecular target: Short transient receptor potential channel 6 (Mus musculus) (UniProt Q61143); assay: TRPC6 opening by TRPC4 activator hits – cell-based, HEK293, membrane potential dye, duplicate, selectivity assay for TRPC4 activator project, confirmation (AID 434950;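 active = membrane potential signal rise above negative control mean plus 3 SD in both duplicates, also active in the earlier TRPC4 screen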;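 for activation: 0% = buffer only wells and 100% = acetylcholine maximal-effect wells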); details: HEK293 TRPC6, membrane potential fluorescence, at 10 µM; activation: active compounds read high; outcome: activation
[11] = molecular target: Short transient receptor potential channel 6 (Mus musculus) (UniProt Q61143); assay: positive modulators of mouse TRPC6 channel – HEK293 cells, membrane potential dye, duplicate, selectivity assay for TRPC4 potentiator project, confirmation (AID 434952;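 active = compound raising the membrane signal above positive-control mean plus 3 SD in both repeats, and a primary screen hit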); details: HEK293 TRPC6, membrane potential dye fluorescence, at 10 µM, maximal acetylcholine added after compound; active compounds read high
[12] = molecular target: Short transient receptor potential channel 4 (Mus musculus) (UniProt Q9QUQ5); assay: calcium flux activators in TRPC4/5HT1a cells, counter-screen for TRPC4 activator project, cell-based, second counter screen, HEK293 TRPC4/5HT1a, Fluo-4 (AID 434977;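 active = calcium signal rise above buffer-control mean plus 5 SD in both duplicates, and also a hit in the primary screen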;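 for activation: plate controls were assay buffer for no effect and maximal serotonin response for full effect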); details: Fluo-4 calcium flux, at 10 µM; active compounds read high
[13] = serotonin-gated TRPC4 signal block – cell-based, second counter screen, HEK293 TRPC4/5HT1a, Fluo-4, counter-screen for TRPC4 inhibitor project, confirmation (AID 434978;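 active = primary screen active whose calcium signal fell more than 3 SD beyond the full-serotonin control mean in both duplicate plates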;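 note: serotonin given first at submaximal then at maximal dose after compound preincubation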); details: Fluo-4 calcium flux, at 10 µM, serotonin added to trigger calcium flux; active compounds read high
[14] = tested on: TRPC4 (mouse), co-expressed with 5HT1a in HEK293; assay: enhancement of serotonin-evoked TRPC4 response – cell-based, second counter screen, HEK293 TRPC4/5HT1a, Fluo-4, counter-screen for TRPC4 potentiator project, confirmation (AID 434979;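 active = signal rise over 3 SD above mean of control wells given weak agonist, in both repeats and first screen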); details: Fluo-4 calcium flux, at 10 µM, serotonin added at its EC20 dose; active compounds read high
[15] = nonspecific calcium rise without TRPC4 – cell-based, HEK293 mu-opioid receptor line, counter-screen for TRPC4 activator project, confirmation (AID 449723;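 active = hit in primary screen, with calcium signal over 5 SD above buffer well mean in both duplicates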;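 note: counter screen cells carry the mu-opioid receptor alone and lack TRPC4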); details: HEK293 mu-opioid cells, Fluo-4 calcium fluorescence, at 10 µM; active compounds read high
[16] = nonspecific potentiation of DAMGO calcium response – cell-based, HEK293 mu-opioid receptor line, counter-screen for TRPC4 allosteric potentiator project, confirmation (AID 449724;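 active = calcium signal rise more than 3 SD above the low-dose agonist control mean, in both duplicate plates and the primary screen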;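 note: HEK293 cells carrying mu-opioid receptor only with no TRPC4 channel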); details: HEK293 mu-opioid receptor cells, Fluo-4 calcium flux, at 10 µM, compound added before EC20 DAMGO stimulus; active compounds read high
[17] = nonspecific flux increase, KCNQ1-free cells – parental CHO cells, counter-screen for KCNQ1 potentiator project (AID 493006;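 active = duplicate-averaged activation above buffer control mean plus 5 SD of those controls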;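 for activation: fluorescence ratio of max minus min over baseline after K+ and Tl+ depolarization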); details: parental CHO-K1 cells, FluxOR thallium flux, at 10 µM; active compounds read high
[18] = molecular target: Potassium voltage-gated channel subfamily KQT member 1 (Homo sapiens) (UniProt P51787); assay: enhancement of KCNQ1 channel thallium flux – FluxOR thallium flux, CHO cells, duplicates, confirmation (AID 493007;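 active = potentiation averaged over duplicate wells exceeding buffer-only control mean by more than 3 SD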;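 for outcome: cells depolarized by a potassium plus thallium sulfate stimulus after compound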;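 for potentiation: 0% = buffer-only wells and 100% = R-L3 activator control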); details: KCNQ1 cell line, FluxOR thallium flux fluorescence, at 10 µM; active compounds read high, % of reference activator effect, buffer zero
Potassium voltage-gated channel subfamily KQT member 1 (Homo sapiens), sequence (P51787 whole entry, looked up): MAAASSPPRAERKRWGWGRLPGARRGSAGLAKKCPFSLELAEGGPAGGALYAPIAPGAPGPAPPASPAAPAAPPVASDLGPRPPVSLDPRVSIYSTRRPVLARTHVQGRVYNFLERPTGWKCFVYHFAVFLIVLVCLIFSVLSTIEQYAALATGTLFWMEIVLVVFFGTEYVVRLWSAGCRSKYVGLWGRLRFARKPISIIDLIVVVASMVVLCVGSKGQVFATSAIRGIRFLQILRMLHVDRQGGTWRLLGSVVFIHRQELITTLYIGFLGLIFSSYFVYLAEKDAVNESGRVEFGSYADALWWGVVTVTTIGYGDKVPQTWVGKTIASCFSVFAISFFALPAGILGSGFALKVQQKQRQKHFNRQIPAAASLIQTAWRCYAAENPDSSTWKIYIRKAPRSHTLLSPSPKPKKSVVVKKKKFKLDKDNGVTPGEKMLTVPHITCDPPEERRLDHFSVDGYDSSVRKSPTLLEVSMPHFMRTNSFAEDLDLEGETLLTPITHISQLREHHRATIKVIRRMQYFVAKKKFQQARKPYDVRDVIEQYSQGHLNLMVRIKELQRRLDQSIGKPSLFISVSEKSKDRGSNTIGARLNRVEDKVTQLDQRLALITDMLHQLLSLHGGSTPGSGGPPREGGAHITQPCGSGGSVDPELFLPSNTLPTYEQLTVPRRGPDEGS

[19] = molecular target: Potassium voltage-gated channel subfamily KQT member 2 (Rattus norvegicus) (UniProt O88943); assay: KCNQ2 thallium flux enhancement – KCNQ2-CHO-K1 cells, selectivity assay for KCNQ1 potentiator project (AID 493009;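 active = mean duplicate potentiation above the buffer control mean plus 5 SD of buffer wells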;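 note: assay conditions were tuned for KCNQ1 rather than KCNQ2 modulators; signal is max minus min fluorescence divided by baseline after thallium stimulus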); details: FluxOR thallium flux fluorescence, at 10 µM; active compounds read high, scaled: buffer 0, activator control 100
Potassium voltage-gated channel subfamily KQT member 2 (Rattus norvegicus), sequence (O88943 whole entry, looked up): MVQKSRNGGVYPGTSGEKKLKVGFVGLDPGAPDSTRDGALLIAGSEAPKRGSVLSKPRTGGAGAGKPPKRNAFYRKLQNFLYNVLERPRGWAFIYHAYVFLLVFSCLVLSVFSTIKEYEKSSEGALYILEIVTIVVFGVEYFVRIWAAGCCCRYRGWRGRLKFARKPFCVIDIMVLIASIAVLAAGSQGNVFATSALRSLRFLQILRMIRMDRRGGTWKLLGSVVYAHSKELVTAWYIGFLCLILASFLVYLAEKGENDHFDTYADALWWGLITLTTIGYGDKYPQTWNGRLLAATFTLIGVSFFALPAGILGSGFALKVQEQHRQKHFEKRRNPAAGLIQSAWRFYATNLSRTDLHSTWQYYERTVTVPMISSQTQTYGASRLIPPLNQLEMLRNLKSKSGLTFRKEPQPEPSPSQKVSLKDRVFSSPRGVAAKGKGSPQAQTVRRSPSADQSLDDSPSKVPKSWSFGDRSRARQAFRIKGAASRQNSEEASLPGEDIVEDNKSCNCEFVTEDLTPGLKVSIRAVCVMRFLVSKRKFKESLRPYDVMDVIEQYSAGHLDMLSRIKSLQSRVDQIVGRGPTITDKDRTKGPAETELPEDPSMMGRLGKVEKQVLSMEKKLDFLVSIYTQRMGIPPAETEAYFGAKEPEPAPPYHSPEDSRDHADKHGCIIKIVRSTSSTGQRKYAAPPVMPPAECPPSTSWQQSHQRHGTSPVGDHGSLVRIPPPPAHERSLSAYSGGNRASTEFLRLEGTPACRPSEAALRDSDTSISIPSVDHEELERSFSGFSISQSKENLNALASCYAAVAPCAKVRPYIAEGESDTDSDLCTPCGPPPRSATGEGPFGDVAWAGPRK

[20] = molecular target: Potassium voltage-gated channel subfamily KQT member 1 (Homo sapiens) (UniProt P51787); assay: KCNQ1 activators by electrophysiology – IonWorks patch clamp, KCNQ1-CHO cells, orthogonal assay for KCNQ1 potentiator project, confirmation (AID 493184;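 active = current rise at least 3 SD above the untreated control mean in each of two repeat wells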); details: automated patch clamp current, at 10 µM; active compounds read high

Compound: COc1ccc(-c2cc(C#N)nc(N3CCNCC3)n2)cc1
- activation [1]: 176% (active)
- outcome [2]: inactive
- outcome [3]: inactive
- outcome [4]: inactive
- outcome [5]: inactive
- outcome [6]: inactive
- outcome [7]: inactive
- outcome [8]: inactive
- outcome [9]: inactive
- outcome [10]: inactive
- outcome [11]: inactive
- outcome [12]: inactive
- outcome [13]: inactive
- outcome [14]: inactive
- outcome [15]: inactive
- outcome [16]: inactive

Compound: CCOc1ccc2ncc(C(=O)c3ccc(OC)cc3)c(N3CCN(CC)CC3)c2c1
- activation [1]: 196% (active)
- outcome [2]: inactive
- outcome [3]: inactive
- outcome [4]: inactive
- outcome [5]: inactive
- outcome [6]: inactive
- outcome [7]: inactive
- outcome [8]: inactive
- outcome [9]: inactive
- outcome [10]: inactive
- outcome [11]: inactive
- outcome [12]: inactive
- outcome [13]: inactive
- outcome [14]: inactive
- outcome [15]: inactive
- outcome [16]: inactive

Compound: COc1cc(OC)cc(C(=O)NC2CCCN(Cc3ccc(Cl)cc3)C2)c1 (configuration not stated)
- activation [1]: 111% (active)
- outcome [2]: inactive
- outcome [3]: inactive
- outcome [4]: inactive
- outcome [5]: inactive
- outcome [6]: inactive
- outcome [7]: inactive
- outcome [8]: inactive
- outcome [9]: inactive
- activation [10]: 44.5% (active)
- outcome [11]: inactive
- activation [12]: 31.6% (active)
- outcome [13]: inactive
- outcome [14]: inactive
- outcome [15]: inactive
- outcome [16]: inactive

Compound: O=C(NC(=S)NNC(=O)[C@H]1C[C@@H]1c1ccccc1)c1cccc(F)c1
- activation [1]: 213% (active)
- outcome [2]: inactive
- outcome [3]: inactive
- outcome [4]: inactive
- outcome [5]: inactive
- outcome [6]: inactive
- outcome [7]: inactive
- outcome [8]: inactive
- outcome [9]: inactive
- outcome [10]: inactive
- outcome [11]: inactive
- activation [12]: 140% (active)
- outcome [13]: inactive
- outcome [14]: inactive
- activation [15]: 30.6% (active)
- outcome [16]: inactive

Compound: CN1CCC(CNC(=O)Nc2ccccc2)(c2ccccc2)CC1
- activation [1]: 97% (active)
- activation [2]: 52% (active)
- outcome [3]: inactive
- outcome [4]: inactive
- outcome [5]: inactive
- outcome [6]: inactive
- outcome [7]: inactive
- outcome [8]: inactive
- outcome [9]: inactive
- outcome [10]: inactive
- outcome [11]: inactive
- outcome [12]: inactive
- outcome [13]: inactive
- outcome [14]: inactive
- outcome [15]: inactive
- outcome [16]: inactive

Compound: CN(C)C(CNC(=O)c1cnc(Cl)c(Cl)c1)c1ccccc1 (configuration not stated)
- activation [1]: 169% (active)
- activation [2]: 151% (active)
- outcome [3]: inactive
- outcome [4]: inactive
- outcome [5]: inactive
- outcome [6]: inactive
- outcome [7]: inactive
- outcome [8]: inactive
- outcome [9]: inactive
- activation [10]: 30.5% (active)
- outcome [11]: inactive
- outcome [12]: inactive
- outcome [13]: inactive
- outcome [14]: inactive
- outcome [15]: inactive
- outcome [16]: inactive

Compound: COC(=O)[C@@]1(Cc2ccc(F)cc2)[C@H]2c3cc(C(=O)N(C)C)n(CCc4ccccn4)c3C[C@H]2CN1C(=O)c1ccccc1
- activation [1]: 136% (active)
- outcome [2]: inactive
- outcome [3]: inactive
- outcome [4]: inactive
- outcome [5]: inactive
- outcome [6]: inactive
- outcome [7]: inactive
- outcome [8]: inactive
- outcome [9]: inactive
- activation [10]: 54% (active)
- outcome [11]: inactive
- outcome [12]: inactive
- outcome [13]: inactive
- outcome [14]: inactive
- outcome [15]: inactive
- outcome [16]: inactive

Compound: CC(=O)N1CCc2cc(Br)cc(S(=O)(=O)NCCCN(C)Cc3ccccc3)c21
- activation [1]: 87% (active)
- activation [2]: 72% (active)
- outcome [3]: inactive
- outcome [4]: inactive
- outcome [5]: inactive
- outcome [6]: inactive
- outcome [7]: inactive
- outcome [8]: inactive
- outcome [9]: inactive
- outcome [10]: inactive
- outcome [11]: inactive
- activation [12]: 27.8% (active)
- outcome [13]: inactive
- outcome [14]: inactive
- outcome [15]: inactive
- outcome [16]: inactive

Compound: Fc1ccc(C(c2nnnn2Cc2cccs2)N2CCN(C3CCCCC3)CC2)cc1 (configuration not stated)
- activation [1]: 251% (active)
- activation [2]: 67% (active)
- outcome [3]: inactive
- outcome [4]: inactive
- outcome [5]: inactive
- outcome [6]: inactive
- outcome [7]: inactive
- outcome [8]: inactive
- outcome [9]: inactive
- activation [10]: 60.5% (active)
- outcome [11]: inactive
- activation [12]: 22.7% (active)
- outcome [13]: inactive
- outcome [14]: inactive
- outcome [15]: inactive
- outcome [16]: inactive

Compound: CN(CCc1nc2ccc(Cl)cc2[nH]1)Cc1nc(CC2CC2)no1
- activation [1]: 115% (active)
- outcome [2]: inactive
- outcome [3]: inactive
- outcome [4]: inactive
- outcome [5]: inactive
- outcome [6]: inactive
- outcome [7]: inactive
- outcome [8]: inactive
- outcome [9]: inactive
- outcome [10]: inactive
- outcome [11]: inactive
- activation [12]: 23.4% (active)
- outcome [13]: inactive
- outcome [14]: inactive
- outcome [15]: inactive
- outcome [16]: inactive

Compound: Cc1ccc(C(=O)NNC(=S)NC(=O)c2ccccc2)cc1
- activation [1]: 239% (active)
- outcome [2]: inactive
- outcome [3]: inactive
- outcome [4]: inactive
- outcome [5]: inactive
- outcome [6]: inactive
- outcome [7]: inactive
- outcome [8]: inactive
- outcome [9]: inactive
- activation [10]: 27% (active)
- outcome [11]: inactive
- activation [12]: 133% (active)
- outcome [13]: inactive
- outcome [14]: inactive
- activation [15]: 77.1% (active)
- outcome [16]: inactive
- activation [17]: 188% (active)
- potentiation [18]: 156% (active)
- potentiation [19]: 300% (active)
- outcome [20]: inactive

Compound: COc1cc(OC)cc(C(=O)N[C@H](C(=O)OCC(=O)NC(C)c2ccccc2)C(C)C)c1 (some centres not stated)
- activation [1]: 118% (active)
- outcome [2]: inactive
- outcome [3]: inactive
- outcome [4]: inactive
- outcome [5]: inactive
- outcome [6]: inactive
- outcome [7]: inactive
- outcome [8]: inactive
- outcome [9]: inactive
- activation [10]: 36% (active)
- outcome [11]: inactive
- activation [12]: 85.2% (active)
- outcome [13]: inactive
- outcome [14]: inactive
- activation [15]: 45.3% (active)
- outcome [16]: inactive
- outcome [17]: inactive
- outcome [18]: inactive
- outcome [19]: inactive
- outcome [20]: inactive

Compound: CCn1c(N)[n+](CC(=O)Nc2ccc(SC(F)F)cc2)c2ccccc21
- activation [1]: 200% (active)
- outcome [2]: inactive
- outcome [3]: inactive
- outcome [4]: inactive
- outcome [5]: inactive
- outcome [6]: inactive
- outcome [7]: inactive
- outcome [8]: inactive
- outcome [9]: inactive
- outcome [10]: inactive
- outcome [11]: inactive
- activation [12]: 10.3% (active)
- outcome [13]: inactive
- outcome [14]: inactive
- outcome [15]: inactive
- outcome [16]: inactive

Compound: O=C(Cn1c(-c2ccccc2)c[n+]2ccsc12)c1ccc(Br)cc1
- outcome [1]: inactive
- activation [2]: 77% (active)
- outcome [3]: inactive
- outcome [4]: inactive
- outcome [5]: inactive
- outcome [6]: inactive
- outcome [7]: inactive
- outcome [8]: inactive
- outcome [9]: inactive
- outcome [10]: inactive
- outcome [11]: inactive
- outcome [12]: inactive
- outcome [13]: inactive
- outcome [14]: inactive
- outcome [15]: inactive
- outcome [16]: inactive
